Compounds with a hit are over-represented: about 7% of the library has one in this group of screens.
JMJD2A Tudor – qHTS Assay for Inhibitors of JMJD2A-Tudor Domain; AlphaScreen JMJD2A-Tudor / H3K4me3 peptide binding; Potency, µM (doses to about 114 µM), for inactives: top-dose activity change, negative = inhibition, usual class: inhibitors; hit rate 4.4% among 390,000; Lysine-specific demethylase 4A (Homo sapiens), O75164; note: potency is the fitted concentration of half-maximal effect; % is set by controls: 0 for no effect and ±100 for the full control effect; nearly all actives have a fitted effect of over 50% in size
GCN5L2 inh – qHTS Assay for Inhibitors of GCN5L2; hit rate 0.21% among 390,000; Potency, µM (doses to about 58.9 µM), without a hit: at the top dose activity change, negative = inhibition, hits mostly inhibitors; GCN5L2 HAT assay, ThioGlo1 CoA-SH fluorescence; note: potency is the fitted concentration of half-maximal effect; % is set by controls: 0 for no effect and ±100 for the full control effect
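Compounds, pin-transferred from DMSO stocks, meet 20nM GCN5L2 for 15 min before the reaction begins with H3(1-25) peptide (75uM) and acetyl-CoA (70uM). Thiol-reactive ThioGlo1 reports CoA release over 20 min at room temperature.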
PLK1 PBD inh – qHTS for Inhibitors of PLK1-PDB (polo-like kinase 1 - polo-box domain): Primary Screen. Serine/threonine-protein kinase PLK1 (Homo sapiens), P53350. Plk1 PBD binding of FITC phosphopeptide, fluorescence polarization. Potency, µM, for the others: max response, negative = inhibition, actives largely listed as inhibitors. hit rate 2.8% among 360,000. AID 720504, 2013; note: potency is the fitted concentration of half-maximal effect; series mostly up to about 57 µM; % is set by controls: 0 for no effect and ±100 for the full control effect; nearly all actives have a fitted effect of over 65% in size
HP1b binding inh – HTS for Inhibitors of HP1-beta Chromodomain Interactions with Methylated Histone Tails | Chromobox protein homolog 1 (Homo sapiens), P83916 | hit rate 0.56% among 390,000 | Potency, µM (series often up to 114 µM), for the others: at the top dose activity change, negative = inhibition, most hits filed as inhibitors | AlphaScreen HP1-beta / biotin-H3K9me3 peptide binding | AID 540317, 2011; note: potency is the fitted concentration of half-maximal effect; nearly all actives have a fitted effect of over 70% in size
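Compound inhibition of the preformed complex between 50 nM HP1-beta and 50 nM biotinylated H3K9me3 peptide was read by AlphaScreen. Buffer was PBS pH 7.4 with 0.01% Tween-20. Incubations ran 30 min at room temperature, with 10 ug/mL donor/acceptor beads.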
PI5P4K alpha inh – qHTS for Inhibitors of phosphatidylinositol 5-phosphate 4-kinase (PI5P4K) | Phosphatidylinositol 5-phosphate 4-kinase type-2 alpha (Homo sapiens), P48426 | PI5P4Kalpha enzyme, ADP-Glo luminescence, 60 min; active compounds read low | max response, % | hit rate 1.2% among 330,000 | AID 652105, 2013; active = max response of -50% or lower; inconclusive = between -30% and -50%; inactive = -30% or higher; note: value at the top dose of about 77 µM; % is set by controls: 0 for no effect and ±100 for the full control effect
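qHTS, 1536-well: enzyme/substrate mix, compound by pin tool, 5 microM ATP final; RT 60 min; ADP-Glo reagents 1 (45 min) then 2 (30 min); luminescence.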
BAZ2B inh – qHTS Assay for Inhibitors of BAZ2B | hit rate 4.4% among 360,000 | Bromodomain adjacent to zinc finger domain protein 2B (Homo sapiens), Q9UIF8 | Potency, µM (top dose mostly 114 µM), without a hit: at the top dose activity change, negative = inhibition, actives largely listed as inhibitors | AlphaScreen BAZ2B-H3K14Ac peptide displacement | AID 504333, 2011; note: potency is the fitted concentration of half-maximal effect; % is set by controls: 0 for no effect and ±100 for the full control effect; nearly all actives have a fitted effect of over 60% in size
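AlphaScreen luminescence quantifies BAZ2B engagement of H3K14Ac peptide; the protein and biotinylated peptide are both at 50 nM final, buffer PBS pH 7.4 with 0.01% Tween-20, all steps at room temperature.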
Starred values were filed as active, the others as inactive; [ ] = another dose, or the depositor's remark. Unless noted, calls come from the whole dose curve; as a rule, active = well fitted curve in the direction sought with a large enough effect; inconclusive = small, poorly fitted or top-dose-only effect, or another doubt; inactive = no such curve, though single readings can be large; an effect the other way counts as inactive or inconclusive.

What do the screens show for `CC(=O)c1cccc(NC(=O)c2ccc(-n3c(C)nnc3C)cc2)c1`?
JMJD2A Tudor: 1%; GCN5L2 inh: -12%; HP1b binding inh: 13%[57 µM]; BAZ2B inh: 1%

What do the screens show for `COc1ccc(OC)c(C2=NS(=O)(=O)N(C)C(C(=O)NCc3cccs3)=C2)c1`?
JMJD2A Tudor: 22µM*; GCN5L2 inh: -5%; PLK1 PBD inh: 27µM*; HP1b binding inh: -7%; PI5P4K alpha inh: -13; BAZ2B inh: -30%

How did S=c1[nH]nc(CCc2nc3ccccc3[nH]2)n1-c1ccccc1 do in these assays?
JMJD2A Tudor: -94%; GCN5L2 inh: 0%; PLK1 PBD inh: -5%; HP1b binding inh: 16%; PI5P4K alpha inh: 1; BAZ2B inh: -11%

How did Cc1cc(C)cc(OCC(=O)OCC(=O)NC2CCCCCC2)c1 do in these assays?
JMJD2A Tudor: -6%; GCN5L2 inh: 0%; PLK1 PBD inh: -7%; HP1b binding inh: 22%; PI5P4K alpha inh: 0; BAZ2B inh: -1%

Results for CCOC(=O)c1c(NC(=O)c2ccc(C)cc2)sc2c1CC(C)(C)OC2 ?
JMJD2A Tudor: 51%; GCN5L2 inh: -9%; PLK1 PBD inh: 24µM*; HP1b binding inh: 26%; PI5P4K alpha inh: 3; BAZ2B inh: 59%

How did O=[N+]([O-])c1cc(Cl)ccc1Sc1cccc2cccnc12 do in these assays?
JMJD2A Tudor: -36%; GCN5L2 inh: -5%[0.501 µM]; PLK1 PBD inh: -17%; HP1b binding inh: 6%; BAZ2B inh: inconclusive

Results for CC(C)CN=CC1=C(O)c2ccccc2C1=O ?
JMJD2A Tudor: -10%; GCN5L2 inh: -28%; PLK1 PBD inh: 9%; HP1b binding inh: 5%; PI5P4K alpha inh: 3; BAZ2B inh: 7%

How did CCOC(=O)C1CCCN(C(=O)Cn2sc3nc(C)cc(C)c3c2=O)C1 (stereo not drawn) do in these assays?
JMJD2A Tudor: 5.6µM*; GCN5L2 inh: inconclusive; PLK1 PBD inh: 1.5µM*; HP1b binding inh: inconclusive; PI5P4K alpha inh: -81*; BAZ2B inh: 15%

What do the screens show for `O=C(CCCOc1ccc(Cl)cc1Cl)n1nnc2ccccc21`?
JMJD2A Tudor: 1%; GCN5L2 inh: -4%; PLK1 PBD inh: 8.4µM*; HP1b binding inh: 112%; PI5P4K alpha inh: 0; BAZ2B inh: 26%

What do the screens show for `C[C@@H]1CCC2[C@](C)(CO)C(O)CC[C@@]2(C)[C@@]12CC[C@](CO)(CCO)O2` (stereo partly drawn)?
GCN5L2 inh: 0%

How did Cc1[nH][nH]c(=O)c1C(c1ccc(-c2ccc(Cl)cc2Cl)o1)c1c(C)[nH][nH]c1=O do in these assays?
GCN5L2 inh: -1%; BAZ2B inh: inconclusive

What do the screens show for `Cc1csc2nc(CSc3ccc(Cl)cc3)cn12`?
JMJD2A Tudor: 17%; GCN5L2 inh: -3%; PLK1 PBD inh: 6.7µM*; HP1b binding inh: 65%; PI5P4K alpha inh: -13; BAZ2B inh: 7%

Results for CCCNC(=O)Cn1sc2nc(C)cc(C)c2c1=O ?
JMJD2A Tudor: 3.2µM*; GCN5L2 inh: 28µM*; PLK1 PBD inh: 1.7µM*; HP1b binding inh: inconclusive; PI5P4K alpha inh: -83*; BAZ2B inh: 50µM*

What do the screens show for `O=C(OC1CCOC1=O)c1ccc(NS(=O)(=O)c2cccs2)cc1` (stereo not drawn)?
JMJD2A Tudor: inconclusive; GCN5L2 inh: -14%; PLK1 PBD inh: 0%; HP1b binding inh: 42%; PI5P4K alpha inh: 1; BAZ2B inh: -33%

How did COC(=O)c1ccc(-c2ccc(/C=N/NC(=O)Cc3nnc(N)s3)o2)cc1 do in these assays?
JMJD2A Tudor: -26%; GCN5L2 inh: -19%; PLK1 PBD inh: -14%; HP1b binding inh: 20%; PI5P4K alpha inh: -56*; BAZ2B inh: -23%

How did CC1CC(NC(=O)Cc2ccc(Br)cc2)CC(C)(C)C1 (stereo not drawn) do in these assays?
JMJD2A Tudor: 40µM*; GCN5L2 inh: -9%; PLK1 PBD inh: 6µM*; HP1b binding inh: 8%; PI5P4K alpha inh: 3; BAZ2B inh: 12%

Results for COC(=O)c1ccc(Cl)cc1NC(=O)/C=C/c1ccc(C)o1 ?
JMJD2A Tudor: -5%; GCN5L2 inh: 1%; PLK1 PBD inh: -13%; HP1b binding inh: 12%; PI5P4K alpha inh: -3; BAZ2B inh: 1%

Results for CN(C)Cc1cc(O)c(CN(C)C)cc1O ?
JMJD2A Tudor: 0.79µM*; GCN5L2 inh: -9%; PLK1 PBD inh: inconclusive; HP1b binding inh: inconclusive; PI5P4K alpha inh: -5; BAZ2B inh: 22µM*

What do the screens show for `COc1ccccc1NC(=O)CSc1nnnn1-c1ccccc1F`?
JMJD2A Tudor: -9%; GCN5L2 inh: -12%; PLK1 PBD inh: 27µM*; HP1b binding inh: -9%; PI5P4K alpha inh: -6; BAZ2B inh: 8%

Results for COc1cc(-c2cc(C(=O)Nc3cc(S(=O)(=O)N4CCOCC4)ccc3O)c3ccccc3n2)cc(OC)c1OC ?
JMJD2A Tudor: -24%; GCN5L2 inh: -20%; PLK1 PBD inh: 17µM*; HP1b binding inh: inconclusive; PI5P4K alpha inh: inconclusive

How did Cc1ccc(NC(=S)N2CCN(S(C)(=O)=O)CC2)cc1C do in these assays?
JMJD2A Tudor: -5%; GCN5L2 inh: -8%; PLK1 PBD inh: 0%; HP1b binding inh: 55%; PI5P4K alpha inh: 1; BAZ2B inh: -10%

How did COc1cc(C=NNc2nc3c([nH]2)c(=O)n(C)c(=O)n3C)ccc1O do in these assays?
JMJD2A Tudor: -14%; PLK1 PBD inh: -6%; HP1b binding inh: 13%[57 µM]; PI5P4K alpha inh: 0

What do the screens show for `CCOC(=O)CN1NC2(CCCC(C)C2)NC1=S` (stereo not drawn)?
JMJD2A Tudor: 50µM*; GCN5L2 inh: -10%; PLK1 PBD inh: -3%; HP1b binding inh: 38%; BAZ2B inh: -4%

Results for O=[N+]([O-])c1cccc(S(=O)(=O)Nc2nc3ccccc3nc2Nc2cccc(S(=O)(=O)N3CCCCC3)c2)c1 ?
JMJD2A Tudor: 45µM*; GCN5L2 inh: inconclusive; PLK1 PBD inh: 24µM*; HP1b binding inh: -11%; PI5P4K alpha inh: inconclusive; BAZ2B inh: inconclusive

What do the screens show for `CCOc1ccc(CN2CCN(C(=O)c3cccc4ccccc34)CC2)cc1`?
JMJD2A Tudor: 25µM*; GCN5L2 inh: -2%; PLK1 PBD inh: -7%; HP1b binding inh: inconclusive; PI5P4K alpha inh: -6; BAZ2B inh: 45µM*

Screening results from PubChem.
